Assay outcomes deposited in PubChem by several laboratories.
tim23-1 inh – tim23-1 yeast growth inhibition; S. cerevisiae tim23-1 growth, BacTiter-Glo luminescence, 24 h; inhibition, % at 20 µM; actives 1.3% (n = 330,000);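 active = growth inhibition of the mutant yeast at or above 50%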;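 also: temperature-sensitive mutant grown at 25 °C; plate controls were DMSO-treated mutant yeast for no effect and medium wells lacking yeast for full effect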
tim10-1 inh – tim10-1 yeast growth inhibition; actives 2.2% (n = 330,000); inhibition, % at 20 µM; S. cerevisiae tim10-1 ts strain growth, BacTiter-Glo, 24 h;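 active = inhibition of at least 40%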;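 also: mutant grown at 25 °C; 0% = DMSO wells with yeast and 100% = wells holding no yeast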
EBI2 antag – blocks human EBI2 receptor beta-arrestin signaling; EBI2 beta-arrestin recruitment, luminescence, 7a,25-OHC stimulated; inhibition, % at 5 µM; actives 0.81% (n = 360,000); in the data active = inhibition above about 38%;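 also: enzyme fragment complementation signal reports receptor beta-arrestin coupling in cells; 0% = agonist plus DMSO wells and 100% = wells without agonist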
Target sequence (P32249 whole entry, looked up, the tested form may be a part): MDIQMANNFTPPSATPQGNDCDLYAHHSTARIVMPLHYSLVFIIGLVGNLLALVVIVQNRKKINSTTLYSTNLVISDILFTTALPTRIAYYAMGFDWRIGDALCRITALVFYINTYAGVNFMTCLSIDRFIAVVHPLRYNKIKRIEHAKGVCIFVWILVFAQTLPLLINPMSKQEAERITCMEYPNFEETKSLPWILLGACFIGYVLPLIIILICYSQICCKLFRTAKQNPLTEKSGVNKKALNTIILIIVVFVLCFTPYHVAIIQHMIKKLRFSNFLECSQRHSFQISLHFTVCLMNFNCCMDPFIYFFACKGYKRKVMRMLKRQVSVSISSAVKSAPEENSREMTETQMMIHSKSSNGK
TIM10 inh – TIM10 yeast growth inhibition; S. cerevisiae TIM10 strain growth, BacTiter-Glo luminescence, 24 h; inhibition, % at 10 µM; actives 1.4% (n = 330,000); AID 463195;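 active = inhibition of 40% or more at the single tested concentration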;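 also: wild-type TIM10 isogenic control strain grown at permissive 25 °C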
SKKanGAS inh – blocks kanamycin growth of S. pyogenes SKKanGAS strain; inhibition, % at 7.5 µM; BacTiter-Glo, 6 h; actives 1.3% (n = 300,000);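 active = mean replicate score, as percent of positive control median, at least 50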;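 also: strain carries kanamycin resistance gene driven by streptokinase promoter and grows in 40 µg/ml kanamycin; loss of luminescence reflects streptokinase promoter inhibition or plain growth inhibition; 0% = median of DMSO wells and 100% = positive control at its reference dose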
PfHsp90 set2 – reduces growth (ATP signal) of yeast expressing P. falciparum Hsp90; S. cerevisiae expressing PfHsp90, BacTiter-Glo ATP, 48 h; yeast lacking PDR1 and PDR3 efflux regulators; inhibition, % at 9.4 µM; actives 0.32% (n = 310,000);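 active = every replicate shows inhibition above about 80%, whatever the replicate mean, limit read from the data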;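 also: 0% = DMSO neutral controls and 100% = 20 µM radicicol positive controls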
tim10-1 conf – tim10-1 yeast growth inhibition, confirmed. shares compounds with tim10-1 inh. AID 463213. inhibition, % at 20 µM. actives 56% (n = 7,400). S. cerevisiae tim10-1 ts strain growth, BacTiter-Glo, 24 h;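 active = inhibition of yeast growth at or above a set limit in either of two repeat tests at 20 µM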;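 also: tim10-1 mutant grown at permissive 25 °C to find synthetic lethal compounds; 0% = DMSO yeast wells and 100% = medium wells without yeast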
tim10 confirm – TIM10 yeast growth inhibition, confirmed. shares compounds with TIM10 inh. S. cerevisiae tim10 strain growth, BacTiter-Glo luminescence, 24 h. inhibition, % at 10 µM. actives 63% (n = 4,600). AID 463215;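 active = inhibition of yeast growth at or above a set limit in either of two replicates at 10 µM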;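 also: this counterscreen used the strain with wild-type TIM10; 0% = yeast with DMSO and 100% = medium wells lacking yeast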
EBI2 antag conf – EBI2 (human) antagonism, single concentration confirmation; inhibition, % at 5 µM; EBI2 beta-arrestin luminescence, 7a,25-OHC antagonism; actives 29% (n = 2,400); shares compounds with EBI2 antag;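 active = inhibition of at least 50%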
EBI2 agonist – counter-screen for EBI2 antagonists: EBI2 agonist activity; shares compounds with EBI2 antag; EBI2-expressing cells, agonist mode, luminescence, 60 min; 0% vehicle, 100% 7α,25-dihydroxycholesterol control; 2,400 tested, under 10 active; AID 652000; activation, % at 5 µM;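 active = activation of at least 50%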
bGal counter – beta-galactosidase inhibition counter-screen. shares compounds with EBI2 antag. purified beta-galactosidase, luminescent Galacton Star, 15 min. inhibition, % at 5 µM. actives 1% (n = 2,400). AID 652176;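 active = replicate-average signal at least 3 plate SD below neutral wells, shown as high inhibition, flagging enzyme-inhibiting false positives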;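 also: 0% = DMSO wells with enzyme and 100% = wells lacking enzyme; higher means stronger loss of beta-gal luminescence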
Numbers without * were called inactive. An excerpt weighted towards active compounds, which were near 4.7% of everything screened.

`COc1cccc(/C=N/n2c(CO)nc3ccccc32)c1OC` gave tim23-1 inh 12.8, tim10-1 inh 34.2, EBI2 antag 5.3, TIM10 inh 1.3 and SKKanGAS inh 2.5.
For C/C(=N/NC(=O)c1ccc(C(C)(C)C)cc1)c1ccccn1 the results were tim23-1 inh 40.6, tim10-1 inh 47.0*, EBI2 antag 74.3*, TIM10 inh 3.8, SKKanGAS inh 105.7*, PfHsp90 set2 -18.2, tim10-1 conf 15.0, EBI2 antag conf 87.0*, EBI2 agonist -3.4 and bGal counter 6.6.
Screening CCc1ccc(OCC(=O)c2c(O)c3ccccc3oc2=O)cc1 returned tim23-1 inh 21.7, tim10-1 inh 9.7, EBI2 antag -5.3, TIM10 inh 7.8, SKKanGAS inh 7.7 and PfHsp90 set2 -10.4.
Screening CCOc1ccc(C)cc1S(=O)(=O)n1nc(C)cc1C returned tim23-1 inh 13.4, tim10-1 inh 8.0, EBI2 antag -4.4, TIM10 inh 2.6, SKKanGAS inh -8.4 and PfHsp90 set2 -6.2.
`CC(=O)N1CCN(S(=O)(=O)c2cccc(C(=O)NCCC3=CCCCC3)c2)CC1` gave tim23-1 inh 1.6, tim10-1 inh 14.0, EBI2 antag -5.6, TIM10 inh -4.6 and SKKanGAS inh 1.5.
For COc1cccc(Oc2nc(-c3ccncc3)nc3ccccc23)c1 the results were tim23-1 inh 46.9, tim10-1 inh 41.5*, EBI2 antag 44.1*, TIM10 inh 22.4, SKKanGAS inh -3.2, tim10-1 conf 21.6, EBI2 antag conf 5.2, EBI2 agonist 0.8 and bGal counter 9.4.
Screening COc1ccc(OC)c(N2C(=O)CC(Cc3ccc(C)cc3)C2=O)c1 (configuration not stated) returned tim23-1 inh 3.7, tim10-1 inh 37.6, EBI2 antag 7.3, TIM10 inh -9.1, SKKanGAS inh 0.2 and PfHsp90 set2 -4.2.
`C/C(=N\NC(=O)c1ccc(Cl)c(Cl)c1)c1ccccn1` gave tim23-1 inh 49.1, tim10-1 inh 51.9*, EBI2 antag 79.0*, TIM10 inh 23.2, SKKanGAS inh 91.9*, PfHsp90 set2 -28.3, tim10-1 conf 47.3*, EBI2 antag conf 78.8*, EBI2 agonist -2.5 and bGal counter -4.2.
CCc1c(C)sc(NC(=O)c2cc(C(C)C)on2)c1C#N was read as tim23-1 inh 25.7, tim10-1 inh 9.4, EBI2 antag 0.8, TIM10 inh 10.5, SKKanGAS inh 1.7 and PfHsp90 set2 7.5.
Cn1cccc1Cc1nnc(SCC(=O)Nc2ccc(F)cc2)n1CCc1ccccc1 was read as tim23-1 inh 37.7, tim10-1 inh 41.9*, EBI2 antag 50.5*, TIM10 inh 12.0, SKKanGAS inh 3.2, PfHsp90 set2 -24.0, tim10-1 conf 20.4, EBI2 antag conf 34.0, EBI2 agonist 0.6 and bGal counter 1.6.
Screening C/C(=N\NC(=O)c1cc(-c2cccs2)nc2ccccc12)c1ccccn1 returned tim23-1 inh 40.4, tim10-1 inh 66.9*, EBI2 antag 66.0*, TIM10 inh 32.3, SKKanGAS inh 90.5*, PfHsp90 set2 1.3, tim10-1 conf 48.0*, EBI2 antag conf 48.3, EBI2 agonist -2.7 and bGal counter -9.8.
Cc1sc2ncnc(N3CCC(C(=O)Nc4nc(-c5ccc(F)cc5)cs4)CC3)c2c1C was read as tim23-1 inh 6.4, tim10-1 inh -11.8, EBI2 antag -1.1, TIM10 inh 0.8, SKKanGAS inh -7.5 and PfHsp90 set2 -20.4.
O=C1c2cccc3cccc(c23)C(=O)N1CCN1CCN(CC(O)COc2ccc3ccccc3c2)CC1 (configuration not stated) was read as tim23-1 inh 45.4, tim10-1 inh 70.8*, EBI2 antag 48.8*, TIM10 inh 15.0, SKKanGAS inh 28.7, PfHsp90 set2 18.6, tim10-1 conf 61.8*, EBI2 antag conf 19.0, EBI2 agonist -0.2 and bGal counter 3.6.
Screening C/C=C/c1ccc(O)c(OC)c1 returned tim23-1 inh 20.9, tim10-1 inh 37.4, EBI2 antag -4.2, TIM10 inh 3.4 and PfHsp90 set2 -19.9.
For Cc1noc(C)c1C(=O)N(C)C[C@@H]1OCc2ccccc2-c2c(n(C)c3ccccc23)C(=O)N([C@H](C)CO)C[C@H]1C the results were EBI2 antag -8.7.
`COc1ccc(-c2cc(C(=O)N3CCN(C(c4ccccc4)c4ccccc4)CC3)no2)cc1` gave tim23-1 inh 37.5, tim10-1 inh 59.2*, EBI2 antag 90.8*, TIM10 inh 69.3*, SKKanGAS inh -1.5, PfHsp90 set2 -9.1, tim10-1 conf 62.6*, tim10 confirm 54.5*, EBI2 antag conf 76.3*, EBI2 agonist 0.2 and bGal counter 9.1.
For CCOC(=O)C1(Cc2ccc(OC)cc2)CCN(C(=O)c2cc3ccccc3[nH]2)CC1 the results were tim23-1 inh 27.1, tim10-1 inh 40.9*, EBI2 antag 67.4*, TIM10 inh 24.5, SKKanGAS inh 14.9, PfHsp90 set2 14.8, tim10-1 conf 29.0, EBI2 antag conf 35.4, EBI2 agonist -1.2 and bGal counter -2.7.
`O=C(/C=C/c1cccc(Br)c1)N1CCN(c2ccccn2)CC1` gave tim23-1 inh 32.8, tim10-1 inh 41.6*, EBI2 antag 76.9*, TIM10 inh -22.0, SKKanGAS inh -5.0, PfHsp90 set2 -7.7, tim10-1 conf 23.9, EBI2 antag conf 45.8, EBI2 agonist 0.5 and bGal counter -10.4.
CCN(CC)CCNC(=S)Nc1ccc(F)cc1 was read as tim23-1 inh -6.5, tim10-1 inh -0.8, EBI2 antag 6.3, TIM10 inh 3.1, SKKanGAS inh 2.1 and PfHsp90 set2 9.3.
O=c1c(C=NCc2cccnc2)c(C(F)(F)F)[nH]n1-c1nc2ccccc2s1 was read as tim23-1 inh 26.3, tim10-1 inh 15.8, EBI2 antag 5.8, TIM10 inh 23.7, SKKanGAS inh 12.0 and PfHsp90 set2 54.3.
